Screening results (PubChem)
ELG1 repair inh – qHTS screen for small molecules that inhibit ELG1-dependent DNA repair in human embryonic kidney (HEK293T) cells expressing luciferase-tagged ELG1; HEK293T ELG1-luciferase reporter, luminescence, 16 h; DNA damage induced by 5-fluorouridine; actives 2.3% (n = 330,000); Potency, µM (top dose mostly 46.1 µM), for the others: at the top dose activity change, negative = inhibition, usual class: inhibitors; note: potency is the fitted concentration of half-maximal effect; nearly all actives have a fitted effect of over 55% in size
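5-Fluorouridine DNA damage + compound/DMSO, 2,000 cells/well, 16 h, 37 °C/5% CO2. ONE-Glo, 30 min RT, luminescence. Readout = decrease in reporter signal.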
DT40 TDP1 CPT – qHTS for Inhibitors of human tyrosyl-DNA phosphodiesterase 1 (TDP1): qHTS in cells in presence of CPT; Potency, µM (series often up to 46.2 µM), inactives show at the highest dose activity change, negative = growth inhibition, hits mostly inhibitors; chicken DT40 Tdp1-/-;hTDP1 cells + 20 nM CPT, ATP luminescence, 48 h; actives 12% (n = 420,000); note: potency is the fitted concentration of half-maximal effect; nearly all actives have a fitted effect of over 55% in size
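Chicken DT40 Tdp1-/- cells stably complemented with human TDP1 were seeded at 400 cells/well in medium containing 20 nM camptothecin, exposed to pin-transferred compounds, and grown at 37 °C for at least 48 hr. Viability was read as ATP luminescence.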
HT1080-NT tox – qHTS for induction of synthetic lethality in tumor cells producing 2HG: qHTS for the HT-1080-NT fibrosarcoma cell line. HT-1080-NT fibrosarcoma viability, CellTiter-Glo ATP luminescence, 48 h. Potency, µM (top dose mostly 46.1 µM), for inactives: at the highest dose activity, negative = less viability, usual class: cytotoxic. actives 1.6% (n = 360,000). AID 686970, 2013;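 note: NT is the 2HG producing partner of a matched IDH1 knockdown line; potency is the fitted concentration of half-maximal effect; 0% = DMSO-treated cells and -100% = media-only wells without cells; nearly all actives have a fitted effect of over 55% in size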
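750 cells/well, RPMI + 5% FBS; 2 h settle, compound pin-transfer, 48 h at 37 degrees C. CellTiter-Glo 10 min RT, luminescence. Normalized to DMSO and media-only wells.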
IL1B secr inh – qHTS for Inhibitors of Inflammasome Signaling: IL-1-beta AlphaLISA Primary Screen; THP-1 LPS/ATP IL-1B secretion, AlphaLISA, 16 h; active compounds read low; actives 4.7% (n = 360,000); AID 743279, 2014; activity change, % at 57.5 µM; in the data active = activity change below about -50%; inconclusive = mostly about -30% to -49%
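THP-1 cells pretreated 1 hr with compounds (up to 57.5 uM final), then stimulated with LPS (250 ng/mL final) plus ATP (1.25 mM final); secreted IL-1B measured by AlphaLISA after 16 hr, decreased signal indicating inhibition.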
HT1080 IDH1KD tx – qHTS for induction of synthetic lethality in tumor cells producing 2HG: qHTS for the HT-1080-IDH1KD cell line; HT-1080 IDH1 knockdown viability, ATP luminescence, 48 h; Potency, µM (series often up to 46.1 µM), inactives show at the top dose activity, negative = toxicity, actives largely listed as cytotoxic; actives 2% (n = 360,000); AID 686971, 2013;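 note: potency is the fitted concentration of half-maximal effect; 0% = DMSO wells and -100% = cell-free medium wells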
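Luminescent ATP read-out (CellTiter-Glo, 10 min at room temperature) after 48 h compound exposure at 37 °C gave viability of IDH1-knockdown HT-1080 cells. Activity was normalised to DMSO and cell-free wells, then fitted as concentration-response curves.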
DT40 TDP1 no CPT – qHTS for Inhibitors of human tyrosyl-DNA phosphodiesterase 1 (TDP1): qHTS in cells in absence of CPT; DT40 Tdp1-/- hTDP1 cells, no CPT, ATP luminescence, 48 h; Potency, µM (highest dose often 46.2 µM), for inactives: top-dose activity change, negative = growth inhibition, most hits filed as inhibitors; actives 15% (n = 420,000); AID 686978, 2013; note: potency is the fitted concentration of half-maximal effect; nearly all actives have a fitted effect of over 55% in size
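DT40 Tdp1-/-;hTDP1 cells, no CPT (DMSO vehicle only), 400 cells/well; compounds pin-transferred; ≥48 hr, 37 °C; CellTiter-Glo 30 min RT dark, luminescence read.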
Numbers without * were called inactive; ? = inconclusive; . = not tested or not shown. The list is not random: actives were taken first. Their share in the collection is about 19%. Unless noted, calls come from the whole dose curve; as a rule, active = well fitted curve in the direction sought with a large enough effect; inconclusive = small, poorly fitted or top-dose-only effect, or another doubt; inactive = no such curve, though single readings can be large; an effect the other way counts as inactive or inconclusive. Unless noted, % is set by controls: 0 for no effect and ±100 for the full control effect.

SMILES	ELG1 repair inh	DT40 TDP1 CPT	HT1080-NT tox	IL1B secr inh	HT1080 IDH1KD tx	DT40 TDP1 no CPT
CCN(c1cccc(C)c1)S(=O)(=O)c1cc2c3c(c1)CCN3C(=O)CC2	-0.1%	29.1µM*	-1.7%	18.5	-13.6%	14.6µM*
COc1ccccc1-c1c(C)nn2c(N3CCCCCC3)cc(C)nc12	23.1µM*	16.4µM*	?	-77.2*	?	18.4µM*
Cc1cc(C)c(S(=O)(=O)ON2C(=O)c3ccccc3C2=O)cc1C	13.6%	2.59µM*	?	-60.9*	10.3µM*	3.26µM*
O=C(Cc1ncc(C(F)(F)F)cc1Cl)NNc1cccc(F)n1	1.2%	27.1%	-1.0%	0.0	0.0%	8.7%
O=C(C[n+]1ccccc1)c1ccc(O)c(O)c1	.	-26.9%	.	.	.	-13.5%
COc1cc(/C=C/CN2CCC(C(=O)NC(c3ccc(F)cc3)c3ccc4ccccc4n3)CC2)ccc1OC(C)=O (centres undefined)	.	?	16.4µM*	-61.7*	?	14.6µM*
Cn1c(=O)n(C)c2cc(N3CCCCC3)c(NC(=O)c3ccc(Cl)cc3)cc21	.	-2.6%	.	.	.	-5.8%
Cc1cnc(Nc2nc3ccccc3o2)nc1C(=O)Nc1cccc(C(F)(F)F)c1	?	23.1µM*	-13.9%	21.8	-4.1%	20.6µM*
CC1(C)C(=O)NCCN1C(=O)CSc1nccc(-c2ccc(Br)cc2)n1	-14.6%	?	?	-0.5	?	16.4µM*
COc1ccc2c(c1)CCc1sc(NC(=O)c3ccco3)nc1-2	?	?	29.8%	6.4	16.8%	?
CC(C)Cn1c(=O)[nH]c(=O)c2c(C(F)(F)F)cc(-c3ccccc3)nc21	?	-27.8%	0.5%	179.9	-15.5%	?
CCOC(=O)c1c(NC(=O)c2cccc(N3C(=O)CCC3=O)c2)sc2c1CCN(CC)C2	-1.7%	-1.3%	-0.4%	-26.5	-4.0%	2.6%
Cc1ccc([C@H]2C[C@@H](O)[C@H](n3cc(-c4ccc(F)cc4)nn3)CN2C(=O)c2cccs2)cc1	.	?	?	-18.9	?	14.6µM*
CCn1nccc1NC(=O)c1csc([C@@H]2O[C@H](CO)[C@H](O)[C@H](O)[C@H]2O)n1	.	?	?	16.9	?	0.6%
O=c1c2ccccc2ncn1Cc1ccccc1	11.2%	17.8%	-3.9%	12.0	3.1%	9.0%
NS(=O)(=O)c1ccc(NC(=O)COC(=O)c2cc(Cl)ccc2[N+](=O)[O-])cc1	1.9%	-7.1%	1.6%	0.1	-14.8%	-8.6%
CCOC(=O)c1c(S(=O)(=O)N2CCCC(C(=O)Nc3ccc(OCC)cc3)C2)c(C)n(C)c1C (centres undefined)	.	-26.2%	.	.	.	?
CC(NCc1ccc(-c2ccccc2)cc1)C(O)c1ccccc1 (centres undefined)	-28.8%	?	?	-95.8*	14.6µM*	18.4µM*
NNC(=O)c1ccccc1CO	.	-9.6%	1.0%	3.1	-7.4%	-9.1%
CCc1nnc(NC(=O)[C@@H](NS(=O)(=O)c2ccc3c(c2)OCCO3)C(C)C)s1	.	-10.8%	-9.0%	-3.7	-2.3%	?
COc1cccc(NC(=O)Cc2nc(-c3ccccc3)sc2-c2ccc(C)cc2)c1	29.6%	?	12.3%	3.2	8.9%	16.4µM*
COc1ccccc1Cc1c(C2CCCCC2)nc2ccc(Br)cn12	.	8.2µM*	?	0.0	?	6.51µM*
COc1cc(CCC(=O)N2CCN(c3ccccc3)CC2)cc(OC)c1OC	0.3%	-27.7%	11.2%	3.9	9.7%	?
